High-throughput results as filed in PubChem BioAssay.
An excerpt weighted towards active compounds, which were near 12% of everything screened.
HP1b chromo inh = HTS for Inhibitors of HP1-beta Chromodomain Interactions with Methylated Histone Tails; Chromobox protein homolog 1 (Homo sapiens), P83916; AlphaScreen HP1-beta / biotin-H3K9me3 peptide binding; Potency, µM (titrated, usually from 114 µM), without a hit: top-dose activity change, negative = inhibition, actives largely listed as inhibitors; 0.56% of 390,000 active; AID 540317, 2011; further: nearly all actives have a fitted effect of over 70% in size
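Compound inhibition of the preformed complex between 50 nM HP1-beta and 50 nM biotinylated H3K9me3 peptide was read by AlphaScreen. Buffer was PBS pH 7.4 with 0.01% Tween-20. Incubations ran 30 min at room temperature, with 10 ug/mL donor/acceptor beads.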
G9a block = qHTS Assay for Inhibitors of Histone Lysine Methyltransferase G9a. Histone-lysine N-methyltransferase EHMT2 (Homo sapiens), Q96KQ7. G9a H3K9 monomethylation, AlphaScreen, 2 h. Potency, µM (top dose mostly 102 µM), inactives show top-dose activity, negative = inhibition, most hits filed as inhibitors. 8.8% of 350,000 active; further: on the % scale 0 is the no-effect control and ±100 the full control effect; nearly all actives have a fitted effect of over 75% in size
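Signal arises when biotinylated H3K9 peptide, once monomethylated, bridges streptavidin donor and antibody-captured acceptor beads. Enzyme at 20 nM was preincubated 15 min with test compounds; peptide 500 nM and SAM 20 uM then reacted for 2 h.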
Sfp inh = qHTS Assay for Inhibitors of Bacillus subtilis Sfp phosphopantetheinyl transferase (PPTase) | Potency, µM, for the others: largest response in the series, negative = inhibition, most hits filed as inhibitors | 4'-phosphopantetheinyl transferase ffp (Bacillus subtilis), Q9F4F7 | AID 1490, 2009 | Biochemical Sfp PPTase activity, qHTS | 3.5% of 310,000 active;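 further: the enzyme is Sfp with the accession as filed and its product quenches rhodamine fluorescence; 0% = enzyme reaction without inhibitor and -100% = no enzyme wells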
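Fluorescence-quenching assay with 15 nM Sfp, 5 uM rhodamine-CoA and 12.5 uM BHQ-2-labelled ybbR peptide in pH 7.6 Hepes/MgCl2 buffer. Enzyme was pre-incubated with compound for 15 min at room temperature. Rate was taken from the 30-min fluorescence change (525/598 nm).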
JMJD2A Tudor = qHTS Assay for Inhibitors of JMJD2A-Tudor Domain | Lysine-specific demethylase 4A (Homo sapiens), O75164 | AlphaScreen JMJD2A-Tudor / H3K4me3 peptide binding | Potency, µM (top dose mostly 114 µM), without a hit: at the top dose activity change, negative = inhibition, actives largely listed as inhibitors | 4.4% of 390,000 active; further: on the % scale 0 is the no-effect control and ±100 the full control effect; nearly all actives have a fitted effect of over 50% in size
Target sequence (O75164 whole entry, looked up, the tested form may be a part): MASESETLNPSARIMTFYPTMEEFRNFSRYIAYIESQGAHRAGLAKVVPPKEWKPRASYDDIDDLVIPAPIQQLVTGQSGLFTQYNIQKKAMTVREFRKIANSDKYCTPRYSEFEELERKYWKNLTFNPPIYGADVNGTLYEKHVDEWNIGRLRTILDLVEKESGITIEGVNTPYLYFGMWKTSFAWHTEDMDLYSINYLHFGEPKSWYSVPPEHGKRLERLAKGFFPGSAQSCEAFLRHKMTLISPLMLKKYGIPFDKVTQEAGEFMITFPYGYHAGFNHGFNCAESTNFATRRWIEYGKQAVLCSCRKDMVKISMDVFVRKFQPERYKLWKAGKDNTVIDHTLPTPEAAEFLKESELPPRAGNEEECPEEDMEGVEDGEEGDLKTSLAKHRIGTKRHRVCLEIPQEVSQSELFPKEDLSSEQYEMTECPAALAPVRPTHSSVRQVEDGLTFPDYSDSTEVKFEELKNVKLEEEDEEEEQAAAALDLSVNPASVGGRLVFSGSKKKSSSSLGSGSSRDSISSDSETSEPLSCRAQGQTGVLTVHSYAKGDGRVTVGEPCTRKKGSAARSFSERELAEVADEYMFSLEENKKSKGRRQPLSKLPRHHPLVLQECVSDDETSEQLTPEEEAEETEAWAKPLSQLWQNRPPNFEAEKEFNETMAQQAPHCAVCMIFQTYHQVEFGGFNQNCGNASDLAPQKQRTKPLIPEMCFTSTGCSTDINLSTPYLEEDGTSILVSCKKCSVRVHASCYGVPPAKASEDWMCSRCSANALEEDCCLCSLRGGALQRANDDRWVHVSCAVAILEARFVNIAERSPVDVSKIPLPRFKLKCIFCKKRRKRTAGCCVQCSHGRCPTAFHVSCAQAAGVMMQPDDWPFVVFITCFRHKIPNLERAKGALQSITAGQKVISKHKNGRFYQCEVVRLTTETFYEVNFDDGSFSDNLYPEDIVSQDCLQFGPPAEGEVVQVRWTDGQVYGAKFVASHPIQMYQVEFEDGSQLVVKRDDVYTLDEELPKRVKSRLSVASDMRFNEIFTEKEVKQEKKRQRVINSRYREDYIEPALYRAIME
BAZ2B inh = qHTS Assay for Inhibitors of BAZ2B | Bromodomain adjacent to zinc finger domain protein 2B (Homo sapiens), Q9UIF8 | AlphaScreen BAZ2B-H3K14Ac peptide displacement | Potency, µM (highest dose often 114 µM), inactives show at the highest dose activity change, negative = inhibition, hits mostly inhibitors | 4.4% of 360,000 active | AID 504333, 2011; further: on the % scale 0 is the no-effect control and ±100 the full control effect; nearly all actives have a fitted effect of over 60% in size
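Protein-peptide AlphaScreen: BAZ2B 50 nM, b-H3K14Ac 50 nM, 1x PBS pH 7.4 + 0.01% Tween-20. Preincubation 30 min RT; cpd 30 min RT (top 110 uM); beads 20 min RT, light-protected.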
Active calls of the source: *; ? = inconclusive; . = no result given; [ ] = remark or other dose. The call rests on the fitted dose curve; in most records, active means well fitted curve in the direction sought with a large enough effect; inconclusive means small, poorly fitted or top-dose-only effect, or another doubt; inactive means no such curve, though single readings can be large; an effect the other way counts as inactive or inconclusive. Potency means the concentration at half of the fitted maximal effect.

SMILES	HP1b chromo inh	G9a block	Sfp inh	JMJD2A Tudor	BAZ2B inh
Cc1ccc(NC(=O)CSc2nc(-c3ccco3)nc3cc(=O)[nH]n23)c(Cl)c1	26.0%	.	?	?	44.7µM*
CN(CC(=O)Nc1ccccc1Cl)CC(=O)Nc1c(F)cccc1F	54.3%	-2.9%	9.0%	-13.4%	14.2%
COc1ccc(CNC(=O)CSc2c3c(nc4ccc(Cl)cc24)CCCC3)cc1	21.8%	1.6%[59 µM]	.	-6.3%	.
O=[N+]([O-])c1cccc(-c2n[nH]c(=S)n2-c2ccccc2)c1	1.2%	2.24µM*	-9.8%	22.4µM*	-5.1%
CCCCCC(C)NC(=O)CN1C(=O)NC(C)(c2ccc3ccccc3c2)C1=O (stereo not drawn)	27.7%	-2.8%	14.5%	-6.9%	?
Cc1ccc(OCC(=O)NNC(=O)CSC(=S)N2CCCC2)cc1	29.5%	44.7µM*	.	-15.9%	-4.3%
O=C(Nc1ccc(Br)cc1)c1ccc2ncsc2c1	14.5%	44.7µM*	?	-7.8%	-2.4%
Cc1cc(C(=O)NN=C2CCCC2)c2ccccc2n1	6.1%	-23.3%	.	11.2µM*	-5.8%
O=C(OCc1ccco1)c1ccc(S(=O)(=O)N2CCCCC2)cc1	-3.4%	?	22.4µM*	79.4µM*	50.1µM*
COCCSc1ccccc1C(=O)Nc1ccc2c(c1)OCO2	42.1%	.	?	3.0%	-13.0%
O=c1c2[nH]c3ccc(Cl)cc3c2ncn1CCN1CCCCC1	29.8%	8.8%	24.6%	-12.0%	-7.5%
O=C(CN(C(=O)C1CSC(=O)C1)c1ccccc1F)NCc1ccc2c(c1)OCO2 (stereo not drawn)	16.0%	10.5%	13.0%	-10.6%	3.8%
COc1ccc([N+](=O)[O-])cc1NC(=S)NC(C)=O	20.6%	29.3%[12.7 µM]	14.3%	?	-8.9%
Cc1cccc(-c2nc(CN3CCCC(C(=O)NC4CCC(C)CC4)C3)c(C)o2)c1 (stereo not drawn)	14.7%	.	-24.9%	?	?
O=C(NNS(=O)(=O)c1ccccc1)c1cccnc1	12.5%	22.4%[59 µM]	-5.6%	-11.0%[11.4 µM]	-17.4%
COc1ccccc1OCC#CCn1ccnc1	?	3.16µM*	-18.3%	5.62µM*	17.8µM*
O=C(O)c1ccc(Cn2cnc3scc(-c4ccccc4)c3c2=O)cc1	44.7%	4.5%[59 µM]	8.1%	-13.8%	-22.0%
CCc1cccc(Nc2cc(C)nc3nc(C)nn23)c1	46.3%	?	11.2%	-0.7%	-5.3%
CCOc1ccc(OCCCCN2CCCC2)cc1	-15.6%	?	?	44.7µM*	?
O=C(O)COc1ccccc1/C=N/NC(=O)c1ccc(F)cc1	16.0%	44.7µM*	-29.1%	-16.2%	?
CCN(c1ccccc1)S(=O)(=O)c1ccc(C(=O)Nc2nnc(COC)o2)cc1	44.2%	4.7%	13.2%	56.2µM*	56.2µM*
COc1cccc(OC)c1NC(=O)C1CCCN1C(=O)NCc1ccccc1 (stereo not drawn)	62.0%	2.4%[12.7 µM]	10.8%	2.3%[57.1 µM]	3.4%
O=C(O)C1CSC2(c3ccc(F)cc3)CCC(=O)N12 (stereo not drawn)	37.4%	56.2µM*	7.0%	-8.2%	-16.8%
CC(C)N1CCc2c(sc(NC(=O)c3cc(-c4cccs4)nc4ccccc34)c2C(N)=O)C1	-6.1%	11.2µM*	?	?	39.8µM*
COc1ccc2c(c1)O[C@@H](c1cccc(C(F)(F)F)c1)[C@H](OC(=O)Nc1ccc(OC(F)F)cc1)C2=O	25.3%	11.1%	-5.6%	-11.0%	1.1%
Cc1cc(N2C(=O)C(O)=C(C(=O)c3cccs3)C2c2cccc(Br)c2)no1 (stereo not drawn)	-8.1%	?	1.3%	-29.4%	-28.9%
Cc1ccn(CCC(=O)Nc2ccc(-c3ccno3)cc2)n1	6.3%[57 µM]	-12.3%	13.5%	-15.5%	-2.9%
O=C(c1ccco1)N1CCN(Cc2cccc3ccccc23)CC1	22.4µM*	14.1µM*	?	22.4µM*	20µM*
